DT40 TDP1 no CPT: qHTS for Inhibitors of human tyrosyl-DNA phosphodiesterase 1 (TDP1): qHTS in cells in absence of CPT; DT40 Tdp1-/- hTDP1 cells, no CPT, ATP luminescence, 48 h; Potency, µM (titrated, usually from 46.2 µM), inactives show at the highest dose activity change, negative = growth inhibition, hits mostly inhibitors; 420,000 tested, 15% active; AID 686978, 2013; further: on the % scale 0 is the no-effect control and ±100 the full control effect; nearly all actives have a fitted effect of over 55% in size
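Stably hTDP1-transfected Tdp1-null chicken DT40 cells were treated with library compounds minus camptothecin and grown for at least 48 hr at 37 °C, after which cellular ATP was quantified by luminescence.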
ClpP mod: qHTS Assay for Activators of ClpP; purified B. subtilis ClpP, FRET peptide cleavage, 20 min; Potency, µM (top dose mostly 57.5 µM), inactives show at the highest dose activity change, negative = active; 340,000 tested, 1.9% active; AID 651965, 2013; ATP-dependent Clp protease proteolytic subunit (Bacillus subtilis (strain 168)), P80244; active means well fitted falling curve with a large enough effect; inconclusive means small, poorly fitted or top-dose-only effect; inactive means no such curve, though single readings can be large or run the other way; further: the source files actives as falling curves though it sought activators and does not explain the sign; nearly all actives have a fitted effect of over 65% in size
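ClpP 10 microg/mL final, pH 8 Tris/KCl buffer with BSA, glycerol, Tween-20; compound pinned in; FRET-FV substrate; RT 20 min; Ex320/Em430; ΔFRET vs ADEP 5.8 microM, DMSO, no enzyme.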
DT40 TDP1 CPT: growth inhibition of DT40 Tdp1-/-;hTDP1 cells with camptothecin (screen for TDP1 inhibitors) | Potency, µM (highest dose often 46.2 µM), without a hit: at the top dose activity change, negative = growth inhibition, usual class: inhibitors | 420,000 tested, 12% active | chicken DT40 Tdp1-/-;hTDP1 cells + 20 nM CPT, ATP luminescence, 48 h; further: on the % scale 0 is the no-effect control and ±100 the full control effect; nearly all actives have a fitted effect of over 55% in size
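Cell growth measured by CellTiter-Glo luminescence after a minimum 48 h, 37 C compound exposure with 20 nM CPT in Tdp1-knockout DT40 cells stably expressing hTDP1, seeded 400/well; qHTS titration format.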
TDP1 block: inhibitors of human tyrosyl-DNA phosphodiesterase TDP1. recombinant TDP1, AlphaScreen DNA substrate cleavage. Potency, µM (top dose mostly 130 µM), inactives show at the top dose activity change, negative = inhibition, hits mostly inhibitors. 350,000 tested, 0.28% active. AID 485290; further: on the % scale 0 is the no-effect control and ±100 the full control effect; nearly all actives have a fitted effect of over 40% in size
Target sequence (Q9NUW8 whole entry, looked up): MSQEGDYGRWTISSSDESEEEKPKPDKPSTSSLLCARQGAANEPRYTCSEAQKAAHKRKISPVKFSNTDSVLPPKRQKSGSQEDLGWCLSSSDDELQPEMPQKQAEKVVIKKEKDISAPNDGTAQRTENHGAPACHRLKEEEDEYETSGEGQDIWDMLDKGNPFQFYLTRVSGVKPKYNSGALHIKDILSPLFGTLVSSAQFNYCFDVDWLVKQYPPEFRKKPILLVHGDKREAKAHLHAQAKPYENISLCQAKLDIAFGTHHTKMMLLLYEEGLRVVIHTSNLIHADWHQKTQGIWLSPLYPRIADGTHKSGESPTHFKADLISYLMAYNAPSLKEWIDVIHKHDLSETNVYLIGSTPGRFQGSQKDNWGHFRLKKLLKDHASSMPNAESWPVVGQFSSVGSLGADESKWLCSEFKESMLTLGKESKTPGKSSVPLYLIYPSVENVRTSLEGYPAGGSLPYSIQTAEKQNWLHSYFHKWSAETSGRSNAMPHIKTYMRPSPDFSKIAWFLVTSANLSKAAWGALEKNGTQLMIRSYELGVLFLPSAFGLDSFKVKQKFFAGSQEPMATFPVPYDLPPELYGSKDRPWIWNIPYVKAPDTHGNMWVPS
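Here, a 5' biotin and 3' phosphotyrosine-FITC DNA oligonucleotide reports Tdp1 activity: intact substrate bridges AlphaScreen beads, while cleavage leaves a 3' phosphate and drops signal. All incubations at room temperature.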
An asterisk follows results filed as active; u = inconclusive; x = no result given; ! = not active in a repeat. The list is not random: actives were taken first. Their share in the collection is about 17%. Unless noted, the call rests on the fitted dose curve; in most records, active means well fitted curve in the direction sought with a large enough effect; inconclusive means small, poorly fitted or top-dose-only effect, or another doubt; inactive means no such curve, though single readings can be large; an effect the other way counts as inactive or inconclusive. Potency means the concentration at half of the fitted maximal effect.

SMILES | DT40 TDP1 no CPT | ClpP mod | DT40 TDP1 CPT | TDP1 block
CCCC(=O)c1ccc(N2CCN(C(=O)c3cccs3)CC2)c(F)c1 | u | -0.3% | u | x
O=c1c2sccc2nc(SCc2ccc([N+](=O)[O-])cc2)n1Cc1ccccn1 | 16.4µM* | -0.7% | u | 0.0%
Cc1ccc(Cn2c(=O)c3cccnc3n(CC(=O)Nc3cccc(C(F)(F)F)c3)c2=O)cc1 | 16.4µM* | 31.6µM*! | u | -2.0%
CCc1ccc(C(C)NC(=S)NC2CCCCC2)cc1 (stereo unspecified) | u | 1.2% | u | 0.9%
Cc1nc2c(sc(=S)n2Cc2ccco2)c(=O)n1CC(=O)Nc1ccc(F)cc1 | u | -0.2% | u | 0.5%
CC(C)c1ccccc1NC(=O)c1cccc(NC(=O)c2ccccc2)c1 | u | 0.1% | 16.4µM* | 7.0%
O=C(Cc1ccccc1)N/N=C/c1ccccn1 | -15.3% | -0.7% | -11.9% | x
CCn1cnc2c(NCc3cccnc3)nc(C#N)nc21 | x | x | x | 1.6%
CCCn1nc(C(=O)NNC(=O)CSC(C)C(=O)Nc2cc(C)on2)c2ccccc2c1=O (stereo unspecified) | -22.3% | -0.7% | -6.3% | 1.7%
O=C(c1ccc(Oc2ccc(C(F)(F)F)cn2)cc1)N1CCN(c2ccccc2)CC1 | 29.1µM* | -1.2% | -9.4% | 2.0%
CC(=O)n1c(Cl)c(NC(=O)CCl)c2ccccc21 | 11.6µM* | 1.5% | 10.3µM* | 8.8%
O=C(NCc1ccccn1)c1cccc(S(=O)(=O)Nc2ccc(F)cc2)c1 | -29.0% | -0.6% | -27.8% | 0.4%
O=[N+]([O-])c1ccc(Nc2nccc(Cl)n2)cc1 | -28.9% | x | 8.0% | x
CN(C)CCCN(C(=O)CCSc1ccccc1)c1nc2cc3c(cc2s1)OCO3 | 13µM* | x | 8.2µM* | 4.8%
Cc1ccc(NC(=O)COC(=O)c2cccc3c(=O)c(C)c(-c4ccccc4)oc23)cc1 | -8.3% | x | 32.1% | 4.5%
C=CCSc1ncc(C(=O)OCC)c(N)n1 | 2.3% | x | -5.3% | 2.4%
COC(=O)C1CCN(C(=O)CN2C(=O)NC(CC(C)C)C2=O)CC1 (stereo unspecified) | -5.9% | 0.1% | 0.5% | 0.6%
CCn1c(O)c(C=Nc2ccccc2)n(-c2ccccc2)c1=S | 5.8µM* | 0.2% | 6.51µM* | 4.7%
COc1ccc2c(c1)CC/C(=C/c1cc(OC)c(OC)c(OC)c1)C2=O | 14.6µM* | x | u | 6.2%
c1ccc(-c2nnc(C3CC(c4ccncc4)=NO3)o2)cc1 (stereo unspecified) | 2.5% | -0.5% | -8.0% | x
CCOc1ccccc1N1CCN(C(=O)c2cccc(-c3ccc(O)cc3)c2)CC1 | u | -1.1% | 16.4µM* | -13.1%
CCCS(=O)(=O)NC(=O)C1(C)CCN(C(=O)c2ccccc2C(F)(F)F)C1 (stereo unspecified) | 10.9% | -1.3% | 7.5% | x
COc1ccccc1C(CNc1ncnc2sc(C)c(C)c12)N(C)C (stereo unspecified) | 20.6µM* | x | u | -2.8%
Cc1ccccc1NC(=O)Nc1nc(CN(C)C)cs1 | 3.1% | 0.2% | 0.3% | x
COc1ccc2ncccc2c1Cc1c(OC)ccc2ncccc12 | 13µM* | x | 14.6µM* | x
SMILES | DT40 TDP1 no CPT | ClpP mod | DT40 TDP1 CPT | TDP1 block
Cc1[nH]c2ccccc2c1CN1CCN(c2ccccn2)CC1 | 5.17µM* | x | 2.31µM* | x
CCOC(=O)C1(CCOc2ccccc2)CCN(CC(O)CO)CC1 (stereo unspecified) | 14.9% | 6.4% | -6.2% | x
COc1ccc(CCNC(=S)N2CCC(Cc3ccccc3)CC2)cc1OC | u | 7.94µM* | -6.0% | 3.1%
N#Cc1nc(N)nc(N2CCCCC2)n1 | u | -1.3% | u | -0.2%
CCCC(=O)c1ccc(N2CCN(C(=O)c3ccccc3Br)CC2)c(F)c1 | 13µM* | -5.4% | 18.4µM* | -2.1%
COc1ccccc1C(CNC(=O)c1cccc(S(=O)(=O)N2c3ccccc3CC2C)c1)N(C)C (stereo unspecified) | 14.6µM* | 0.8% | u | x
COc1ccc(NC(=O)COCc2cc(-c3ccco3)on2)cc1Cl | -23.6% | -1.4% | u | 7.5%
CCOc1ccc(C(=O)c2cn(CC(=O)Nc3cc(OC)ccc3OC)c3cc(OC)c(OC)cc3c2=O)cc1 | 16.4µM* | -3.7% | 23.1µM* | 9.0%
O=C(COc1ccc(Cl)cc1)NCC(c1ccco1)S(=O)(=O)c1ccccc1 (stereo unspecified) | 20.6µM* | 1.6% | u | 2.6%
CCCCNC(=O)c1sc2ncccc2c1-n1cccc1 | -28.3% | -2.6% | 11.6µM* | 5.3%
Cc1cccc(N2CCN(C(=O)Cc3ccccc3[N+](=O)[O-])CC2)c1C | 20.6µM* | 0.6% | -18.0% | 5.1%
O=C(CC(c1cccs1)N1Cc2ccccc2C1=O)Nc1ccccc1F (stereo unspecified) | 20.6µM* | -2.8% | u | 2.8%
CSC1=NC=C(C#N)C2=NC(c3ccc(Cl)cc3)NN12 (stereo unspecified) | u | -4.0% | u | x
Cc1ccccc1NC(=O)c1ccc(F)c(S(=O)(=O)N2CCc3ccccc3C2)c1 | u | -8.7% | -4.0% | 7.8%
COc1cc2c(cc1OC)C(C)N(C(=O)Nc1ccc(F)cc1)CC2 (stereo unspecified) | 7.31µM* | -0.8% | 13µM* | x
OC(c1ccccc1)c1nc2ccccc2s1 (stereo unspecified) | u | -1.5% | 23.1µM* | 4.0%
COc1cnc(-c2ccccn2)nc1Oc1c(C)cccc1C | 3.26µM* | x | 3.26µM* | 3.8%
O=C(O)c1ccccc1C(=O)N1CCN(c2cccc(Cl)c2)CC1 | -14.6% | 0.6% | -7.9% | 3.3%
Cc1ccc(/C=N/Nc2nc(C)cc(C)n2)cc1 | u | x | 15.8% | x
NC(Cc1ccc(C(F)(F)F)cc1)c1csc(Nc2ccc(S(N)(=O)=O)cc2)n1 (stereo unspecified) | 20.6µM* | -10.5% | 13µM* | x
CC(C)c1ccc(Cn2ccc3c4c(N)nc(NC5CC5)nc4ccc32)cc1 | 3.35µM* | x | 4.73µM* | 14.3%

High-throughput results from PubChem.
